The values that follow come from PubChem BioAssay (NCATS).

Assay [1] is described as follows: qHTS profiling of the MIPE4 collection as inhibitors of Plasmodium falciparum (DD2) proliferation (AID 743345; call rule not given here). As to conditions: P. falciparum Dd2 in erythrocytes, SYBR Green DNA, 72 h; at 28.5 µM (top of the series) unless noted. An outline of the steps:
(§1)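 Parasite DNA was quantified by SYBR Green I fluorescence (ex 485, em 535 nm) after overnight lysis in saponin/Triton buffer at room temperature. Cultures at 0.3% parasitemia and 2.5% hematocrit were first exposed to compound for 72 h at 37 C; signals were normalised to artemisinin (0.29 uM) and vehicle wells.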

Assay [2] is described as follows: qHTS profiling of the MIPE4 collection as inhibitors of Plasmodium falciparum (DD2) proliferation (Rep 2) (AID 743346; call rule not given here). As to conditions: P. falciparum Dd2 in erythrocytes, SYBR Green DNA, 72 h; at 28.5 µM (top of the series) unless noted. An outline of the steps:
as §1

A short description of assay [3]: qHTS profiling of the MIPE4 collection as inhibitors of Plasmodium falciparum (HB3) proliferation (AID 743347; call rule not given here;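 note: plate controls were DMSO vehicle wells for no effect and artemisinin wells for full effect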). The following applies: P. falciparum HB3 in erythrocytes, SYBR Green DNA, 72 h; at 28.5 µM (top of the series) unless noted. In outline:
as §1
(In general: In qHTS, concentration-response curves come from the screen itself.)

Assay [4] in a line: High-throughput drug toxicity screening in the BPDCN cell line Gen2.2 (AID 1224824; call rule not given here;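 note: cells exposed to compounds for 48 h before reading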). The following applies: Gen2.2 BPDCN cells; at 45.8 µM (top of the series) unless noted. In outline: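 Gen2.2, 500 cells/well, phenol red-free RPMI/10% FBS/Pen-Strep; 48 h cpd, 37 °C/5% CO2; CTG lum, 15 min RT. Norm: DMSO = 100%, bortezomib 9.2 uM final = 0%.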
The nature of assay [5]: High-throughput drug toxicity screening in the BPDCN cell line Cal-1 (AID 1224825; call rule not given here). As to conditions: Cal-1 BPDCN cell viability, qHTS; at 45.8 µM (top of the series) unless noted. In outline:
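CellTiter-Glo luminescence after 48 h compound exposure; percent activity scaled with DMSO as 100% and bortezomib (9.2 uM final) as 0%. Cal-1 cells seeded at 500/well in RPMI, 10% FBS, no phenol red.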

Assay [6] is described as follows: qHTS assay for measurement of the activity of small molecule inhibitors on Zika virus induced Caspase-3 activity in human iPSC derived neural progenitor cells (hNPCs) (AID 1224857). Note: % of control where 0% means no effect; nearly all actives have a fitted effect of over 65% in size. An outline of the steps: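 Values are percent inhibition of virus-induced caspase-3/7 signal, scaled between uninfected cells and ZIKV-infected cells. Infection used 2 FFU/cell for 6 h after 1 h compound exposure.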

Assay [7] is described as follows: qHTS assay for measurement of the activity of small molecule inhibitors on Zika virus induced Caspase-3 activity in human astrocytoma cells (AID 1224859).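 Note: plate controls were ZIKV-infected untreated cells for no effect and uninfected cells for full effect.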 An outline of the steps: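 Compound added 1 h pre-infection; ZIKV 2 FFU/cell on SNB-19 cells, 6 h, 37 C/5% CO2. Caspase-Glo 3/7 luminescence; values as % inhibition of ZIKV-induced caspase activity.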
Assay [8] can be described thus: qHTS Screen of the MIPE 4.0 Collection Against Ewings Sarcoma (RDES) (AID 1259252). Note: nearly all actives have a fitted effect of over 35% in size. Note: potency is the fitted concentration of half-maximal effect. An outline of the steps: (§2)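 Log-phase cells in RPMI with 5% FBS attached for 4 h, then received compounds as a titration for 48 h at 37C, 5% CO2. Viability was read by CellTiter-Glo luminescence and normalized to DMSO and no-cell wells.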
The nature of assay [9]: qHTS Screen of the MIPE 4.0 Collection Against Ewings Sarcoma (TC71) (AID 1259253). Note: nearly all actives have a fitted effect of over 40% in size. Note: potency is the fitted concentration of half-maximal effect. An outline of the steps: as §2
Assay [10] in a line: qHTS Screen of the MIPE 4.0 Collection Against Ewings Sarcoma (EW8) (AID 1259255).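 For viability: 100% = DMSO-treated cells and 0% = medium-only wells without cells.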 Note: nearly all actives have a fitted effect of over 35% in size. Note: potency is the fitted concentration of half-maximal effect. In outline:
as §2

The structures appear in SMILES notation. Inconclusive results are not listed. Activity calls are given as the source filed them. Unless noted, calls come from the whole dose curve; as a rule, active = well fitted inhibition curve with a large enough effect; inconclusive = small, poorly fitted or top-dose-only effect; inactive = no such curve, though single readings can be large or run the other way.

Regarding `CCOC(=O)C1=C(C)NC(=S)NC1c1cccc(O)c1` (stereo not given), in assay [1], the parasite growth remaining, % of DMSO control (lower = more inhibition) is 93.6%. Also, in assay [2], the parasite growth, % of control (lower = inhibition) is 85.5%. Moreover, in [3], the growth, % of control is 39%. For the same molecule, the cell viability, % of control (lower = more cytotoxic) in assay [4] is 48.9%. The viability (% of control) in assay [5] is 19.3%. The Potency entry in assay [6] and in [7] was “inactive” in each case. The Potency is 0.264 µM (active) in assay [8], 0.105 µM (active) in assay [9] and 0.0935 µM (active) in assay [10].
As for `C=CC(=O)Nc1cc(NC(=O)c2ccc(C)c(NC(=O)c3ccno3)c2)cc(C(F)(F)F)c1`, the parasite growth remaining, % of DMSO control (lower = more inhibition) in assay [1] came out at 52.8%. Besides, the parasite growth, % of control (lower = inhibition) in assay [2] is 57.2%. This molecule showed a growth, % of control in [3] of 22.8%. Further, the cell viability, % of control (lower = more cytotoxic) in [4] stood at 4.74%. The viability (% of control) in assay [5] turned out to be 3.59%. Moreover, the Potency entry in assay [6] and in [7] was “inactive” throughout. Further, the Potency in [8] was 23.5 µM (active); in assay [9], 20.9 µM (active); in [10], 20.9 µM (active).
With `CCCNS(=O)(=O)Nc1ncnc(OCCOc2ncc(Br)cn2)c1-c1ccc(Br)cc1`, the parasite growth remaining, % of DMSO control (lower = more inhibition) in assay [1] was 99.9%. Further, in assay [2], the parasite growth, % of control (lower = inhibition) was 82.3%. In [3], this molecule had a growth, % of control of 88.3%. Besides, the cell viability, % of control (lower = more cytotoxic) in assay [4] was 180%. Further, the viability (% of control) in [5] was 117%. Also, the Potency result in assay [6], in [7], in assay [8], in assay [9] and in [10] was “inactive” in each case.
Consider `CC(C)N1[N]C(=C2C=c3cc(O)ccc3=N2)c2c(N)ncnc21`, for which, in assay [1], the parasite growth remaining, % of DMSO control (lower = more inhibition) amounted to 13.1%. The parasite growth, % of control (lower = inhibition) in assay [2] turned out to be 10.7%. Also, the growth, % of control in [3] was found to be 3.6%. Moreover, the cell viability, % of control (lower = more cytotoxic) in assay [4] came to 2.36%. Further, the viability (% of control) in assay [5] is 2.77%. For the same molecule, the Potency result in assay [6] and in [7] was “inactive” in each case. Also, the Potency in [8] was 1.87 µM (active); in assay [9], 0.372 µM (active); in assay [10], 0.418 µM (active).
Consider `CC(=O)OC[C@@H]1O[C@@H](n2ccc(=O)[nH]c2=O)[C@H](OC(C)=O)[C@H]1OC(C)=O`, for which the parasite growth remaining, % of DMSO control (lower = more inhibition) in assay [1] amounted to 115%. Also, the parasite growth, % of control (lower = inhibition) in [2] came to 141%. In assay [3], the growth, % of control was found to be 250%. The cell viability, % of control (lower = more cytotoxic) in assay [4] worked out at 154%. For the same molecule, the viability (% of control) in assay [5] turned out to be 104%. Also, the Potency entry in assay [6], in [7], in assay [8], in assay [9] and in [10] was “inactive” in each case.
As for `C[C@H]1[C@@H](OC(=O)CCC(=O)O)O[C@@H]2O[C@@]3(C)CC[C@@H]4[C@H](C)CC[C@@H]1[C@@]24OO3`, the parasite growth remaining, % of DMSO control (lower = more inhibition) in assay [1] was found to be 7.38%. Moreover, in [2], the parasite growth, % of control (lower = inhibition) amounted to 10.6%. The same molecule displayed a growth, % of control in [3] of 8.92%. Moreover, the cell viability, % of control (lower = more cytotoxic) in [4] was 9.55%. Also, the viability (% of control) in assay [5] turned out to be 5.3%. In addition, the Potency result in assay [6] and in assay [7] was “inactive” each time. Further, the Potency in assay [8] was 1.87 µM (active); in assay [9], 1.32 µM (active); in assay [10] it was 1.66 µM (active).
For the molecule `C[C@H]1C[C@H]2[C@@H]3CCC4=CC(=O)C=C[C@]4(C)[C@@H]3C(=O)C[C@]2(C)[C@@]1(O)C(=O)CO`, in assay [1], the parasite growth remaining, % of DMSO control (lower = more inhibition) amounted to 97.9%. Moreover, in assay [2], the parasite growth, % of control (lower = inhibition) is 81.9%. This molecule also showed a growth, % of control in assay [3] of 86.6%. Further, the cell viability, % of control (lower = more cytotoxic) in [4] is 87.7%. Besides, the viability (% of control) in assay [5] came out at 108%. The Potency result in assay [6], in assay [7], in [8], in [9] and in assay [10] was “inactive” in each case.
